Measurements taken from the supplement of paper PMC12669032.
Unmarked numbers belong to inactive results.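 The calls were made as follows: active = AUC reduced over 20% with Padj below 0.05 in at least 2 of 3 replicates; inactive = otherwise.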

The compounds below were run on Roseburia intestinalis (assay: growth AUC relative to DMSO control (median of replicates) (fraction); higher = more growth (less inhibition), active = hit call of the paper). Settings: 20 µM; 24 h.
Procedure, shortened: (§1)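 For each compound at 20 µM (1% DMSO), gut bacterial monocultures seeded at OD600 0.05 grew anaerobically in mGAM at 37 °C in round-bottom 96-well plates. Hourly OD600 readings over 24 h gave growth curves whose minimum OD was set to 0. Area under these curves was normalised to the plate median of solvent-only wells, or to row and column medians on the industrial chemical plate. Values are medians of three biological replicates grown on separate days.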

**Q.** With `COc1cc(Cl)ccc1Oc1ccc(Cl)cc1Cl` as the compound, how does the “growth AUC” value read?
**A.** 0.991

**Q.** Which “growth AUC” value does the source give for `c1ccc2c(c1)-c1cccc3c1c-2cc1ccccc13` here?
**A.** 0.998

**Q.** `CC(C)c1cc(Oc2ccccc2)cc(C(C)C)c1NC(=S)NC(C)(C)C` was tested. Which “growth AUC” value did it give?
**A.** 0.926

**Q.** Which “growth AUC” value does the source give for `O=C(NC(=O)c1c(F)cccc1F)Nc1cc(C(F)(F)F)cc(C(F)(F)F)c1Cl` here?
**A.** 0.942

**Q.** Which “growth AUC” value does the source give for `O=C(O)[C@@H](S)[C@@H](S)C(=O)O` here?
**A.** 1

**Q.** For `COC(=O)c1ccc(C(F)(F)F)nc1S(=O)(=O)[N-]C(=O)Nc1nc(OC)cc(OC)n1.[Na+]`, which “growth AUC” value is on record?
**A.** 0.941

**Q.** `CC(C)NS(=O)(=O)NC(=O)c1cc(-n2c(=O)cc(C(F)(F)F)[nH]c2=O)c(F)cc1Cl` was tested. Which “growth AUC” value did it give?
**A.** 1

**Q.** `Cc1cc(C)cc(OCC(C)Nc2nc(N)nc(C(C)(C)F)n2)c1` (stereo unspecified) was tested. Which “growth AUC” value did it give?
**A.** 0.971

**Q.** With `COC(=O)c1c(Cl)nn(C)c1S(=O)(=O)NC(=O)Nc1nc(OC)cc(OC)n1` as the compound, how does the “growth AUC” value read?
**A.** 1.04

**Q.** With `O=S(Cc1ccc(Cl)cc1)c1ccc(Cl)cc1` (stereo unspecified) as the compound, how does the “growth AUC” value read?
**A.** 1.01

**Q.** Which “growth AUC” value does the source give for `S=C([S-])NCCNC(=S)[S-].[Mn+2]` here?
**A.** 0.96

**Q.** With `O=C=NC1CCC(CC2CCC(N=C=O)CC2)CC1` (stereo unspecified) as the compound, how does the “growth AUC” value read?
**A.** 1.06

**Q.** For `O=C(O)c1ccc(Cl)cc1Cl`, which “growth AUC” value is on record?
**A.** 0.997

**Q.** With `c1ccc(Sc2ccccc2)cc1` as the compound, how does the “growth AUC” value read?
**A.** 1.13

**Q.** With `Oc1ccc2ccccc2c1N=Nc1ccccc1` as the compound, how does the “growth AUC” value read?
**A.** 1.13

**Q.** `CCC(C)Nc1nc(N)nc(Cl)n1` (stereo unspecified) was tested. Which “growth AUC” value did it give?
**A.** 0.998

**Q.** How did the “growth AUC” value turn out when `Nc1cccc(O)c1` was run?
**A.** 0.989

**Q.** How did the “growth AUC” value turn out when `CNC(=O)Sc1ccc(OS(C)(=O)=O)cc1` was run?
**A.** 0.992

**Q.** `CNC(=O)/C(=N/OC)c1ccccc1COc1cc(C(=O)O)ccc1C` was tested. Which “growth AUC” value did it give?
**A.** 0.996

**Q.** With `Cc1cc(C)cc(O)c1` as the compound, how does the “growth AUC” value read?
**A.** 1.03

**Q.** For `CCOc1nc(F)cc2nc(S(=O)(=O)Nc3c(Cl)cccc3C(=O)OC)nn12`, which “growth AUC” value is on record?
**A.** 1.04

**Q.** How did the “growth AUC” value turn out when `COc1cc(OC)c(Cl)cc1N` was run?
**A.** 1.06

**Q.** With `N#Cc1c(N)nc(NC2CC2)nc1N` as the compound, how does the “growth AUC” value read?
**A.** 0.999

**Q.** With `c1ccc2cc3c(ccc4ccccc43)cc2c1` as the compound, how does the “growth AUC” value read?
**A.** 1.01

**Q.** Which “growth AUC” value does the source give for `CCCN(CCOc1c(Cl)cc(Cl)cc1Cl)C(N)=O` here?
**A.** 0.939

**Q.** How did the “growth AUC” value turn out when `O=C(O)COc1cc(N2C(=O)C3=C(CCCC3)C2=O)c(F)cc1Cl` was run?
**A.** 0.987

**Q.** `COC(=O)c1ccc(C)cc1C1=NC(C)(C(C)C)C(=O)N1` (racemic) was tested. Which “growth AUC” value did it give?
**A.** 0.934

**Q.** With `COC(=O)C(C)Oc1ccc(Oc2ccc(C(F)(F)F)cn2)cc1` (stereo unspecified) as the compound, how does the “growth AUC” value read?
**A.** 0.956

**Q.** Which “growth AUC” value does the source give for `COc1nc(N)nc(NC(C)(C)C)n1` here?
**A.** 0.943

**Q.** Which “growth AUC” value does the source give for `COc1cccc(N(C)C(=S)Oc2cccc(C(C)(C)C)c2)n1` here?
**A.** 0.984

**Q.** With `CCCCCCCC/C=C\CCCCCCCCCCCC(=O)O` as the compound, how does the “growth AUC” value read?
**A.** 0.973

**Q.** `CN(C)C(=O)Nc1ccc(Oc2ccc(Cl)cc2)cc1` was tested. Which “growth AUC” value did it give?
**A.** 0.874

**Q.** With `CCCCCCCC(=O)Oc1c(Br)cc(C#N)cc1Br` as the compound, how does the “growth AUC” value read?
**A.** 0.935

**Q.** How did the “growth AUC” value turn out when `CCCN(CCC)C(=O)SCC` was run?
**A.** 0.948

**Q.** How did the “growth AUC” value turn out when `FC(F)(F)C(=NOCC1OCCO1)c1ccc(Cl)cc1` was run?
**A.** 1.17

**Q.** Which “growth AUC” value does the source give for `CCOc1ccc2c(c1)C(C)=CC(C)(C)N2` here?
**A.** 1.04

**Q.** For `CCc1cccc(C)c1N(C(=O)C(=O)O)C(C)COC` (stereo unspecified), which “growth AUC” value is on record?
**A.** 0.982

**Q.** With `CCC([O-])=C1C(=O)CC(C(=O)[O-])CC1=O.[Ca+2]` (stereo unspecified) as the compound, how does the “growth AUC” value read?
**A.** 1.12

What follows are compounds tested on Streptococcus salivarius in the same assay as above. Settings: 20 µM; 24 h.
Procedure, shortened: as §1

**Q.** With `COc1cc(Cl)ccc1Oc1ccc(Cl)cc1Cl` as the compound, how does the “growth AUC” value read?
**A.** 1.05

**Q.** Which “growth AUC” value does the source give for `c1ccc2c(c1)-c1cccc3c1c-2cc1ccccc13` here?
**A.** 1.03

**Q.** For `CC(C)c1cc(Oc2ccccc2)cc(C(C)C)c1NC(=S)NC(C)(C)C`, which “growth AUC” value is on record?
**A.** 0.992

**Q.** How did the “growth AUC” value turn out when `O=C(NC(=O)c1c(F)cccc1F)Nc1cc(C(F)(F)F)cc(C(F)(F)F)c1Cl` was run?
**A.** 0.922

**Q.** `O=C(O)[C@@H](S)[C@@H](S)C(=O)O` was tested. Which “growth AUC” value did it give?
**A.** 0.997

**Q.** For `COC(=O)c1ccc(C(F)(F)F)nc1S(=O)(=O)[N-]C(=O)Nc1nc(OC)cc(OC)n1.[Na+]`, which “growth AUC” value is on record?
**A.** 1.02

**Q.** `CC(C)NS(=O)(=O)NC(=O)c1cc(-n2c(=O)cc(C(F)(F)F)[nH]c2=O)c(F)cc1Cl` was tested. Which “growth AUC” value did it give?
**A.** 1

**Q.** How did the “growth AUC” value turn out when `Cc1cc(C)cc(OCC(C)Nc2nc(N)nc(C(C)(C)F)n2)c1` (stereo unspecified) was run?
**A.** 0.967

**Q.** With `COC(=O)c1c(Cl)nn(C)c1S(=O)(=O)NC(=O)Nc1nc(OC)cc(OC)n1` as the compound, how does the “growth AUC” value read?
**A.** 1.05

**Q.** Which “growth AUC” value does the source give for `O=S(Cc1ccc(Cl)cc1)c1ccc(Cl)cc1` (stereo unspecified) here?
**A.** 0.984

**Q.** Which “growth AUC” value does the source give for `S=C([S-])NCCNC(=S)[S-].[Mn+2]` here?
**A.** 1.07

**Q.** With `O=C=NC1CCC(CC2CCC(N=C=O)CC2)CC1` (stereo unspecified) as the compound, how does the “growth AUC” value read?
**A.** 1.01

**Q.** For `O=C(O)c1ccc(Cl)cc1Cl`, which “growth AUC” value is on record?
**A.** 1

**Q.** For `c1ccc(Sc2ccccc2)cc1`, which “growth AUC” value is on record?
**A.** 0.994

**Q.** `Oc1ccc2ccccc2c1N=Nc1ccccc1` was tested. Which “growth AUC” value did it give?
**A.** 0.914

**Q.** Which “growth AUC” value does the source give for `CCC(C)Nc1nc(N)nc(Cl)n1` (stereo unspecified) here?
**A.** 0.987

**Q.** How did the “growth AUC” value turn out when `Nc1cccc(O)c1` was run?
**A.** 1.02

**Q.** Which “growth AUC” value does the source give for `CNC(=O)Sc1ccc(OS(C)(=O)=O)cc1` here?
**A.** 0.937

**Q.** `CNC(=O)/C(=N/OC)c1ccccc1COc1cc(C(=O)O)ccc1C` was tested. Which “growth AUC” value did it give?
**A.** 0.995

**Q.** For `Cc1cc(C)cc(O)c1`, which “growth AUC” value is on record?
**A.** 1.03

**Q.** Which “growth AUC” value does the source give for `CCOc1nc(F)cc2nc(S(=O)(=O)Nc3c(Cl)cccc3C(=O)OC)nn12` here?
**A.** 1.01

**Q.** How did the “growth AUC” value turn out when `COc1cc(OC)c(Cl)cc1N` was run?
**A.** 1.06

**Q.** `N#Cc1c(N)nc(NC2CC2)nc1N` was tested. Which “growth AUC” value did it give?
**A.** 1

**Q.** For `c1ccc2cc3c(ccc4ccccc43)cc2c1`, which “growth AUC” value is on record?
**A.** 0.962

**Q.** With `CCCN(CCOc1c(Cl)cc(Cl)cc1Cl)C(N)=O` as the compound, how does the “growth AUC” value read?
**A.** 0.972

**Q.** `O=C(O)COc1cc(N2C(=O)C3=C(CCCC3)C2=O)c(F)cc1Cl` was tested. Which “growth AUC” value did it give?
**A.** 0.977

**Q.** `COC(=O)c1ccc(C)cc1C1=NC(C)(C(C)C)C(=O)N1` (racemic) was tested. Which “growth AUC” value did it give?
**A.** 0.97

**Q.** For `COC(=O)C(C)Oc1ccc(Oc2ccc(C(F)(F)F)cn2)cc1` (stereo unspecified), which “growth AUC” value is on record?
**A.** 0.96

**Q.** `COc1nc(N)nc(NC(C)(C)C)n1` was tested. Which “growth AUC” value did it give?
**A.** 1.03

**Q.** `COc1cccc(N(C)C(=S)Oc2cccc(C(C)(C)C)c2)n1` was tested. Which “growth AUC” value did it give?
**A.** 0.967

**Q.** Which “growth AUC” value does the source give for `CCCCCCCC/C=C\CCCCCCCCCCCC(=O)O` here?
**A.** 0.898

**Q.** How did the “growth AUC” value turn out when `CN(C)C(=O)Nc1ccc(Oc2ccc(Cl)cc2)cc1` was run?
**A.** 0.94

**Q.** With `CCCCCCCC(=O)Oc1c(Br)cc(C#N)cc1Br` as the compound, how does the “growth AUC” value read?
**A.** 0.937

**Q.** How did the “growth AUC” value turn out when `CCCN(CCC)C(=O)SCC` was run?
**A.** 1

**Q.** Which “growth AUC” value does the source give for `FC(F)(F)C(=NOCC1OCCO1)c1ccc(Cl)cc1` here?
**A.** 1.02

**Q.** With `CCOc1ccc2c(c1)C(C)=CC(C)(C)N2` as the compound, how does the “growth AUC” value read?
**A.** 1.06

**Q.** `CCc1cccc(C)c1N(C(=O)C(=O)O)C(C)COC` (stereo unspecified) was tested. Which “growth AUC” value did it give?
**A.** 1

**Q.** How did the “growth AUC” value turn out when `CCC([O-])=C1C(=O)CC(C(=O)[O-])CC1=O.[Ca+2]` (stereo unspecified) was run?
**A.** 0.917
